Experimental data published in PubChem BioAssay AID1851 (National Center for Advancing Translational Sciences (NCATS), 2009).
Screen size: about 16,000 compounds; about 5,100 (32%) were called active. Inconclusive results (about 25%) are left out. This is one part of the list. Values without a mark were called inactive. Calls follow the shape of the dose curve; as a rule, active = well fitted curve in the direction sought with a large enough effect; inconclusive = small, poorly fitted or top-dose-only effect, or effect the other way; inactive = no such curve, though single readings can be large or run the other way.
% is scaled to controls: 0 for no effect and ±100 for the full control effect.

The compounds below were run against Cytochrome P450 3A4 (Homo sapiens) (UniProt P08684) (assay: Cytochrome panel assay with activity outcomes). Conditions: recombinant CYP, pro-luciferin dealkylation, luminescence, p450-cyp3a4; series mostly up to 57.1 µM.
Cytochrome P450 3A4 (Homo sapiens), sequence (P08684 whole entry, looked up): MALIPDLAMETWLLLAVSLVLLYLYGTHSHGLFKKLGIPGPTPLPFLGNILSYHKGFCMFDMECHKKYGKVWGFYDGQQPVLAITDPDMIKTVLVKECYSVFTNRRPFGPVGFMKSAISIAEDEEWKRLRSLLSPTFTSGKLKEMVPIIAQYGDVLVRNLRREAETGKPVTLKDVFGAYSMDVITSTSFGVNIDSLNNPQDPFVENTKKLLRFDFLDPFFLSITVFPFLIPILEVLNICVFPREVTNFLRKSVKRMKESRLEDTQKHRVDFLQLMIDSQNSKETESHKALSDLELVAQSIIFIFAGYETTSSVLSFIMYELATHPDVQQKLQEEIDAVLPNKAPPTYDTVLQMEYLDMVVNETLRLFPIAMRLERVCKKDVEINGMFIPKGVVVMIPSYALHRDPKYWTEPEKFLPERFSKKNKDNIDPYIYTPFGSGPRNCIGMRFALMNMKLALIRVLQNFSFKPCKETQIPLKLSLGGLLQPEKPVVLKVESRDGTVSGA
With CC(=O)OC1N=C(c2ccccc2)c2cc(Br)ccc2N(C)C1=O (stereo not drawn) the activity, negative = inhibition was “inactive”.
With CC(C)c1nccn1Cc1ccc(Cl)cc1Cl the activity, negative = inhibition was -9.57% [at 11.4 µM].
With NNC(N)=O the activity, negative = inhibition was “inactive”.
With CCCN1CCC[C@H](c2cccc(O)c2)C1 the activity, negative = inhibition was “inactive”.
For O=c1cc(-c2ccc(O)cc2)oc2c([C@H]3O[C@@H](CO)[C@@H](O)[C@@H](O)[C@@H]3O)c(O)cc(O)c12, the activity, negative = inhibition was -6.72% [at 25.6 µM].
Work on COc1cc2c(cc1OC)[C@@]13CCN4CC5=CCO[C@H](CC(=O)O)[C@@H]([C@H]1N2)[C@H]5C[C@H]43 yielded an activity, negative = inhibition of -10.2% [at 11.4 µM].
O=C(O)C[O][Sb][O]CC(=O)O showed an activity, negative = inhibition of -1.8% [at 11.4 µM].
CCN=C=NCCCN(C)C was tested, and the activity, negative = inhibition was 0.783% [at 11.4 µM].
COc1ccc2c(c1)CCC1C2CC[C@]2(C)[C@H](NCCCCCCN3C(=O)C=CC3=O)CC[C@@H]12 (stereo partly drawn) was tested, and the activity, negative = inhibition was “inactive”.
N#CC(C#N)=Cc1cc(O)c(O)c(O)c1 was tested, and the AC50 was 10 µM (active).
For CCC(COC(=O)NC)NC(=O)Oc1ccccc1 (stereo not drawn), the activity, negative = inhibition was “inactive”.
With CN1CC[C@]2(C)c3cc(O)ccc3N(C)[C@@H]12 the activity, negative = inhibition was “inactive”.
For C[N+]1(C)[C@@H]2CC[C@H]1CC(OC(=O)[C@@H](CO)c1ccccc1)C2 (stereo partly drawn), the activity, negative = inhibition was “inactive”.
Cc1ccc(S(=O)(=O)O[C@H]2CN3CCC2CC3)cc1 gave an activity, negative = inhibition of -7.01% [at 11.4 µM].
For O=P(c1ccccc1)(c1ccccc1)N1CC2(CC2)CC(O)(c2ccccc2)C1 (stereo not drawn), the activity, negative = inhibition was “inactive”.
With Cc1ccc(N=Nc2c(O)[nH]c(=O)[nH]c2=O)c([N+](=O)[O-])c1 the activity, negative = inhibition was “inactive”.
For CCCCCCCCCCCCCC(=O)O[C@H]1[C@@H](C)[C@@]2(O)[C@@H](C=C(CO)C[C@]3(O)C(=O)C(C)=C[C@@H]23)C2C(C)(C)[C@]21OC(C)=O (stereo partly drawn), the AC50 was 25.1 µM (active).
For COc1ccc(OC)c([C@H](O)[C@H](C)N)c1, the activity, negative = inhibition was “inactive”.
With CN(N=O)c1cc(O)ccc1O the activity, negative = inhibition was “inactive”.
Compound COc1ccc2c(c1O)-c1c(OC)c(OC)cc3c1[C@H](C2)N(C)CC3 has an activity, negative = inhibition of -1.12% [at 25.6 µM].
CC(C)CN1CC2(CCN(C(=O)c3ccncc3)CC2)C1 was tested, and the activity, negative = inhibition was “inactive”.
For N[C@@H](Cc1cc(Br)c(O)c(Br)c1)C(=O)O, the activity, negative = inhibition was -16.7% [at 11.4 µM].
In the case of CCCCCCN=Cc1c(O)n(C)c(=O)n(C)c1=O, the activity, negative = inhibition is reported as 16.4% [at 2.29 µM].
Cc1cccc(NC(=S)NC2CC3CCCC(C2)N3Cc2cccs2)c1 (stereo not drawn) gave an activity, negative = inhibition of -1.32% [at 2.29 µM].
For CC(=NCc1ccco1)c1c(O)n(-c2ccccc2)c(=O)[nH]c1=O, the activity, negative = inhibition was “inactive”.
For O=C(O)Cc1ccc([N+](=O)[O-])cc1[N+](=O)[O-], the activity, negative = inhibition was -8.12% [at 11.4 µM].
CSC([N-]/N=C/c1cccc(C)n1)=[S]=[Cu].CS[C@H]([S-])[N-]/N=C/c1cccc(C)n1 was tested, and the AC50 was 3.98 µM (active).
For CC(C)Oc1cc(-n2c(=S)[nH]c3ccccc3c2=O)c(Cl)cc1Cl, the AC50 was 3.16 µM (active).
With O=C(O)/C=C\c1ccc[c]([Sb](=[O])([OH])[OH])c1 the activity, negative = inhibition was -2.48% [at 11.4 µM].
With O=C(C1CC(=O)N(C2CCCC2)C1)N1CCC2(CC1)OCCO2 (stereo not drawn) the activity, negative = inhibition was “inactive”.
Compound N[C@@H](CP(=O)(O)O)C(=O)O has an activity, negative = inhibition of -3.52% [at 11.4 µM].
With COc1ccccc1CC1C(=O)C2CCN1CC2 (stereo not drawn) the activity, negative = inhibition was “inactive”.
CN1CCc2cc3c(cc2[C@@H]1[C@@H]1OC(=O)c2c1ccc1c2OCO1)OCO3 was tested, and the AC50 was 0.794 µM (active).
C[C@@H]1O[C@H](O[C@H]2C[C@@H](O)[C@@]3(CO)[C@H]4[C@@H](O)C[C@]5(C)[C@@H](C6=CC(=O)OC6)CC[C@]5(O)[C@H]4CC[C@]3(O)C2)[C@@H](O)[C@H](O)[C@@H]1O was tested, and the activity, negative = inhibition was “inactive”.
For C=C(C)[C@H]1CC[C@]2(CO)CC[C@]3(C)[C@@H](CC[C@H]4[C@@]5(C)CC[C@@H](O)C(C)(C)[C@@H]5CC[C@@]43C)[C@H]12, the activity, negative = inhibition was “inactive”.
For CCCN1CCC[C@@H]2Cc3nc(N)ncc3C[C@H]21, the activity, negative = inhibition was “inactive”.
O=C(CNS(=O)(=O)c1cccs1)N1CCC2(CC1)OCCO2 was tested, and the activity, negative = inhibition was “inactive”.
Compound Cc1ccc(-c2nc3ccccc3c(=O)n2-c2ncccc2C)cc1 has an activity, negative = inhibition of -6.07% [at 2.29 µM].
For CC(C)(C)c1cc(C=C(C#N)C#N)cc(C(C)(C)C)c1O, the AC50 was 3.16 µM (active).
With c1cncc(CNc2cc(-c3ccc4c(c3)OCO4)ncn2)c1 the AC50 was 0.794 µM (active).
Work on COC1=CC(=O)O[C@@H](/C=C\c2ccccc2)C1 yielded an activity, negative = inhibition of 4.42% [at 25.6 µM].
With CC[N+](CC)(CC)CCOc1cccc(OCC[N+](CC)(CC)CC)c1OCC[N+](CC)(CC)CC the activity, negative = inhibition was “inactive”.
In the case of O[C@@H]1[C@H](O)[C@H]2[C@@H](O)CCN2C[C@@H]1O, the activity, negative = inhibition is reported as “inactive”.
With O=[N+]([O-])c1cc([As](=O)(O)O)ccc1O the activity, negative = inhibition was “inactive”.
In the case of O=c1ccc2[nH]cc(C3=CCNCC3)c2[nH]1, the activity, negative = inhibition is reported as “inactive”.
For O=c1[nH]c(=O)n(CCC2=CCCCC2)c(O)c1C=Nc1cccc(F)c1, the activity, negative = inhibition was “inactive”.
For O=[N+]([O-])c1ccc(S(=O)(=O)Cc2ccccc2)c([N+](=O)[O-])c1, the AC50 was 0.316 µM (active).
Work on CO[C@H]1C=C2CCN(C)[C@@H]2[C@@H]2c3cc4c(cc3C(=O)O[C@H]21)OCO4 yielded an activity, negative = inhibition of -22.2% [at 25.6 µM].
In the case of CCNC(=O)[C@@H]1O[C@@H](n2cnc3c(N)ncnc32)[C@@H](O)[C@H]1O, the activity, negative = inhibition is reported as “inactive”.
For CCCN(CCC)[C@H]1CCc2c(F)ccc(O)c2C1, the activity, negative = inhibition was “inactive”.
For CC(=O)OCC1=C(C(=O)O)N2C(=O)[C@@H](N)[C@@H]2SC1, the activity, negative = inhibition was “inactive”.
Nc1nc(N)c(N=Nc2ccc([As](=O)(O)O)c(O)c2)c(N)n1 gave an activity, negative = inhibition of 7% [at 11.4 µM].
In the case of Nc1nc(N)c(N=Nc2ccc([As](=O)(O)O)cc2)c(=O)[nH]1, the activity, negative = inhibition is reported as 8.58% [at 11.4 µM].
For CCCc1nc2ccccc2c(=O)n1-c1ccc(OC)cc1, the AC50 was 15.8 µM (active).
For COc1cc2c(cc1OC)[C@H](C)NCC2, the activity, negative = inhibition was “inactive”.
For S=C=Nc1cccc(C2(N3CCCCC3)CCCCC2)c1, the AC50 was 15.8 µM (active).
N[C@H](CCCCCP(=O)(O)O)C(=O)O was tested, and the activity, negative = inhibition was “inactive”.
For O=[N+]([O-])c1cc(O)c(O)c([N+](=O)[O-])c1, the activity, negative = inhibition was “inactive”.
With CCSc1nnc(C(N)Cc2ccccc2)o1 (stereo not drawn) the AC50 was 11.2 µM (active).
CC(C(=O)c1c[nH]c2ccccc12)N1CCSCC1 (stereo not drawn) was tested, and the activity, negative = inhibition was -1.61% [at 2.29 µM].
CC(=O)OCC(=O)[C@@H]1CC[C@H]2[C@H]3CC[C@H]4C[C@@H](O)CC[C@]4(C)[C@@H]3C(=O)C[C@@]12C was tested, and the activity, negative = inhibition was “inactive”.
For C[C@@H]1O[C@@H](O[C@H]2C[C@@H](O)[C@]3(CO)[C@@H]4[C@@H](O)C[C@]5(C)[C@H](C6=CC(=O)OC6)CC[C@@]5(O)[C@H]4CC[C@@]3(O)C2)[C@H](O)[C@H](O)[C@@H]1O, the activity, negative = inhibition was “inactive”.
O=NN(Cc1ccc(Cl)cc1)[C@@H](C(=O)O)c1ccccc1 was tested, and the activity, negative = inhibition was -7.56% [at 11.4 µM].
